Assay results reported in PubChem BioAssay.
Activity calls are given as the source filed them.

What was measured:
[1] = tested on: Plasmodium falciparum Sir2 (PF13_0152, Sir2A); assay: Plasmodium falciparum Sir2A binding compounds – biochemical, small-molecule microarray, 635 nm fluorescence, primary screen (AID 1098); details: fluorescence 635 nm, higher = more signal;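 note: score merges spot fluorescence intensity with its signal-to-noise ratio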
[2] = probe aDKK1 binding to arrayed compounds – biochemical, biotinylated probe, 635/667 nm fluorescence, primary screen (AID 1099); details: small-molecule microarray, higher = more signal;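 note: score merges 667nm spot fluorescence with signal to noise across triplicate slides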
[3] = probe aCHRDL2 binding to arrayed compounds – biochemical, biotinylated probe, 635/667 nm fluorescence, primary screen (AID 1100); details: small-molecule microarray, higher = more signal
[4] = change in splice reporter luminescence, either direction, cell-based, HEK293, spliceosome inhibition project, primary screen (AID 1101); details: HEK293 splicing luciferase reporter, 24 h, higher = more signal, called active from +8 up or from −8 down;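 note: HEK293 cells carrying a splicing-competent luciferase reporter gene; test concentration not given here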
[5] = biological target: Fibroblast growth factor 10 (Homo sapiens) (UniProt O15520); assay: compounds binding fibroblast growth factor 10 – biochemical, small-molecule microarray, 635 nm fluorescence, primary screen (AID 1102); details: FGF10 binding, fluorescence 635 nm, higher = more signal
[6] = tested on: glycogen synthase kinase-3 (GSK3A per assay name; protocol says GSK3B); assay: compounds binding glycogen synthase kinase-3 – biochemical, small-molecule microarray, 635 nm fluorescence, GSK3A, primary screen (AID 1103); details: fluorescence 635 nm, higher = more signal; note: the record names both GSK3A and GSK3B
[7] = biological target: Epidermal growth factor receptor (Homo sapiens) (UniProt P00533); assay: compounds binding epidermal growth factor receptor – biochemical, small-molecule microarray, 635 nm fluorescence, primary screen (AID 1104); details: EGFR binding, higher = more signal;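 note: score merges 667 nm emission intensity with spot signal to noise over triplicate slides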
[8] = biological target: Follistatin-related protein 3 (Homo sapiens) (UniProt O95633); assay: compounds binding follistatin-related protein 3 – biochemical, small-molecule microarray, 635 nm fluorescence, primary screen (AID 1105); details: FSTL3 binding, higher = more signal;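 note: score merges emission near 667 nm and signal to noise per printed spot across three slides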
[9] = biological target: Dickkopf-related protein 1 (Homo sapiens) (UniProt O94907); assay: small molecules binding DKK1 protein – biochemical, small-molecule microarray, 635 nm fluorescence scan, primary screen (AID 1106); details: higher = more signal;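 note: score merges emission near 667 nm with signal to noise over three replicate slides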
[10] = tested on: Inhibin beta A chain (activin A); assay: small molecules binding activin A – biochemical, small-molecule microarray, 635 nm fluorescence scan, primary screen (AID 1107); details: INHBA, higher = more signal;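 note: mouse activin A protein probed at 4.33 µg/mL on printed slides; score merges bound-protein fluorescence near 667 nm with spot signal-to-noise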
[11] = tested on: Human papillomavirus type 1a protein E7 (residues 44-93); assay: small molecules binding HPV E7 44-93 – biochemical, small-molecule microarray, residues 44-93, 635 nm fluorescence, primary screen (AID 1108); details: fluorescence 635 nm, higher = more signal;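 note: E7 fragment applied at 1 µg/mL in TBST for 1 h at 4 C; score combines spot fluorescence with its signal to noise ratio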
[12] = hepatitis C replication reporter changes, two-sided – Huh7 cells, luciferase reporter, HCV replication inhibitor project, primary screen (AID 1109); details: Huh7 HCV replicon luciferase reporter, 48 h; higher = more signal;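 note: huh7 hepatoma cells harbouring a luciferase neomycin HCV replicon reporter; luciferase luminescence as measure of HCV replicon replication; test concentration not given here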
[13] = biological target: Left-right determination factor 2 (Homo sapiens) (UniProt O00292); assay: small molecules binding LEFTY2 protein – biochemical, small-molecule microarray, 635 nm fluorescence scan, primary screen (AID 1110); details: higher = more signal
[14] = biological target: Calmodulin-1 (Homo sapiens) (UniProt P0DP23); assay: small molecules binding calmodulin-1 with EGTA – biochemical, small-molecule microarray, Cy5-labelled CALM1, profiling panel (AID 1111); details: Cy5-CALM1 binding fluorescence, higher = more signal;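 note: labelled calmodulin applied in Tris saline Tween buffer holding calcium plus EGTA and DTT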
[15] = biological target: Calmodulin-1 (Homo sapiens) (UniProt P0DP23); assay: small molecules binding Ca-loaded calmodulin-1 – biochemical, small-molecule microarray, Cy5-labelled CALM1, plus calcium, artefact control for SMM control-protein annotation, profiling panel (AID 1112); details: Cy5-CALM1 binding fluorescence, higher = more signal;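 note: score merges spot fluorescence with signal to noise from triplicate slides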
[16] = probe aWnt5a binding to arrayed compounds – biochemical, biotinylated probe, 635/667 nm fluorescence, primary screen (AID 1113); details: small-molecule microarray, higher = more signal;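 note: score merges 667 nm fluorescence intensity with signal-to-noise per printed feature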
[17] = probe aShh binding to arrayed compounds – biochemical, biotinylated probe, 635/667 nm fluorescence, primary screen (AID 1114); details: small-molecule microarray, higher = more signal;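 note: probe is biotin-labelled aShh protein from a stem cell growth factor screen; measures binding of labelled protein to compounds printed on the slide; score merges feature fluorescence at 667 nm with signal-to-noise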
[18] = probe aNog binding to arrayed compounds – biochemical, biotinylated probe, 635/667 nm fluorescence, primary screen (AID 1115); details: small-molecule microarray, higher = more signal;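 note: probe is biotinylated aNog protein used at 0.15 µg/mL for 1 h at 4 C; z-score combines 667 nm fluorescence of each spot with its signal to noise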
[19] = biological target: Torsin-1A-interacting protein 1 (Homo sapiens) (UniProt Q5JTV8); assay: compound microarray binding of lysate hLAP1 – cell lysate, small-molecule microarray, COS7 lysate, 635/667 nm fluorescence, primary screen (AID 1116); details: 635 nm fluorescence, higher = more signal
[20] = biological target: Alpha-bungarotoxin (Bungarus multicinctus) (UniProt P60615); assay: compounds binding labelled alpha-BTX control protein – biochemical, small-molecule microarray, Alexa647 label, 635/667 nm fluorescence, artefact control for SMM control protein annotation, profiling panel (AID 1117); details: alpha-BTX-A647 binding fluorescence, higher = more signal
Alpha-bungarotoxin (Bungarus multicinctus), sequence (P60615 whole entry, looked up): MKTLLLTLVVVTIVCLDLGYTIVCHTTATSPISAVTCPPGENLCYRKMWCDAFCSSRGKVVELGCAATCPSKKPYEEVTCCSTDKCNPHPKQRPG

Fibroblast growth factor 10 (Homo sapiens), sequence (O15520 whole entry, looked up): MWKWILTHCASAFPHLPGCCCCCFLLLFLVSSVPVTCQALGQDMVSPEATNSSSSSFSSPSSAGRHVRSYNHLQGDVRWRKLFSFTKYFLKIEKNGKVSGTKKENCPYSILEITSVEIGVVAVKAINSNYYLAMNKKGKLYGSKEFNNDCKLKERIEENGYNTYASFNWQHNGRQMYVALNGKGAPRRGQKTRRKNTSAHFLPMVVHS
Torsin-1A-interacting protein 1 (Homo sapiens), sequence (Q5JTV8 whole entry, looked up): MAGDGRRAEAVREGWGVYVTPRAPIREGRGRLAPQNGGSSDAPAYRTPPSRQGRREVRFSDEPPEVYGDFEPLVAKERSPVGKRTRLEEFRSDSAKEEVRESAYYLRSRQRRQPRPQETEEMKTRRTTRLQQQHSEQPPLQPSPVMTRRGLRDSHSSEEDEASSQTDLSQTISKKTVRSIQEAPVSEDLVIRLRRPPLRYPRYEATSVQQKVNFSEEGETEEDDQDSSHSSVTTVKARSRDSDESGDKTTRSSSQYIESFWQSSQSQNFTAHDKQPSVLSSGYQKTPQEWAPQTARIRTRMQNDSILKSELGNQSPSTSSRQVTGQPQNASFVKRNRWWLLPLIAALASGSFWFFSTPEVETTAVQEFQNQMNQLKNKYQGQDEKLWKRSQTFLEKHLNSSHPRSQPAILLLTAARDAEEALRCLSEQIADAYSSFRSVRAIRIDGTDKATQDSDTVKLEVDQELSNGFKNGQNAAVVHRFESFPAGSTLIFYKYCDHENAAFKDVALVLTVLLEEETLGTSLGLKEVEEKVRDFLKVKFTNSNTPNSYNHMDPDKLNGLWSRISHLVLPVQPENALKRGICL
Epidermal growth factor receptor (Homo sapiens), sequence (P00533 whole entry, looked up): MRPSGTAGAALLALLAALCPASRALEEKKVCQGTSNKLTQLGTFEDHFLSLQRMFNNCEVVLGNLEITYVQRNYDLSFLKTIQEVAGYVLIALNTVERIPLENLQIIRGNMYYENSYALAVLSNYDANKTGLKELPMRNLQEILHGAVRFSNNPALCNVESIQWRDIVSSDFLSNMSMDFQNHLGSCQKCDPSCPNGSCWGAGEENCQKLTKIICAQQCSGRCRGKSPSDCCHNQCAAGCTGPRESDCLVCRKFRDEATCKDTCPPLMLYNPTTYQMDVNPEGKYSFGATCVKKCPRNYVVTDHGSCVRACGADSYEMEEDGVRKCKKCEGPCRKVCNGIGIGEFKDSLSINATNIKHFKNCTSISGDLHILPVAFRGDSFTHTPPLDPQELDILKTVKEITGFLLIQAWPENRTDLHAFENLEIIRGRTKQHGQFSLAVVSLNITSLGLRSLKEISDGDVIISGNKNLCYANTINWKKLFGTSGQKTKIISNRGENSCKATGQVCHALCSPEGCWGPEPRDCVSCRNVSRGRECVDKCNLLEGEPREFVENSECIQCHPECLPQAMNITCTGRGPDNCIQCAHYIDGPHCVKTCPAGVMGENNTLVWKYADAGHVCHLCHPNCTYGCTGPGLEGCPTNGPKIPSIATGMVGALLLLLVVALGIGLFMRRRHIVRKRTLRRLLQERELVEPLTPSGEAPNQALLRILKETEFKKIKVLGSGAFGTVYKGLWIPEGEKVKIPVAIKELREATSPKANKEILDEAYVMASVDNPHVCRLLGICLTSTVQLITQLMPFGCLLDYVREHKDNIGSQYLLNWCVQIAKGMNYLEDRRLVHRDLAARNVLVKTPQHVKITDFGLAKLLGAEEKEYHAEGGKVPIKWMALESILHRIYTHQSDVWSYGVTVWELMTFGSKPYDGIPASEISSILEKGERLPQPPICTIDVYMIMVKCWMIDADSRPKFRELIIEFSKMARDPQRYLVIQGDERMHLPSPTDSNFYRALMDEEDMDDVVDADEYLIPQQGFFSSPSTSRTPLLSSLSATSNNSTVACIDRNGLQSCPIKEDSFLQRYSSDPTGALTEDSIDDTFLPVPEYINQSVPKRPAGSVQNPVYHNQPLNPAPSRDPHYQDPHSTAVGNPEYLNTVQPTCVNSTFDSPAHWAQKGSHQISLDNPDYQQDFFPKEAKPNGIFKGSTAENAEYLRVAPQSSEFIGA
Follistatin-related protein 3 (Homo sapiens), sequence (O95633 whole entry, looked up): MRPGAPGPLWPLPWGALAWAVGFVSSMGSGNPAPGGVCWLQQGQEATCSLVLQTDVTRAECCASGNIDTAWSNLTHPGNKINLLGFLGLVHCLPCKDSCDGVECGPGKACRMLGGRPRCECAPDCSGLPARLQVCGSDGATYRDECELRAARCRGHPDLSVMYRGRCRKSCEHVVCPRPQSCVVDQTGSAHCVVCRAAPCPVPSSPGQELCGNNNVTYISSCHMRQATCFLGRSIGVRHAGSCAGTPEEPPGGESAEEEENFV
Left-right determination factor 2 (Homo sapiens), sequence (O00292 whole entry, looked up): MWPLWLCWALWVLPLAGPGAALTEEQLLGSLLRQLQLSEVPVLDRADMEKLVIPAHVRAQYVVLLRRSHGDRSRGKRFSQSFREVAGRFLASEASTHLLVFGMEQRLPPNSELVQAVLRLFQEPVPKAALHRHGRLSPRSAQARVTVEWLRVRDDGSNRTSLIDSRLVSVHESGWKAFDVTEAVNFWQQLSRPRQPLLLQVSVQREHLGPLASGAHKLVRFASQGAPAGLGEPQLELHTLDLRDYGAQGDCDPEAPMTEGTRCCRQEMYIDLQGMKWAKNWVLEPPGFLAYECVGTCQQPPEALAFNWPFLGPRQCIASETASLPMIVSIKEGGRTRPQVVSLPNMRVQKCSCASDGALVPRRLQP
Dickkopf-related protein 1 (Homo sapiens), sequence (O94907 whole entry, looked up): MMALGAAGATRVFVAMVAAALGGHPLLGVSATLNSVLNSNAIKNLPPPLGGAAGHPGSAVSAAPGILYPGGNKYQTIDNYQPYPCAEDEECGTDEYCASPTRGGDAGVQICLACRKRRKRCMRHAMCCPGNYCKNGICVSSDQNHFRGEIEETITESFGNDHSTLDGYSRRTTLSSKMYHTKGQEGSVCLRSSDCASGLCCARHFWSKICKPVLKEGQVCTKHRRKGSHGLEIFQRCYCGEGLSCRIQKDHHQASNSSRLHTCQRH

| Compound | composite z-score [1] | composite z-score [2] | composite z-score [3] | z-score [4] | composite z-score [5] | composite z-score [6] | composite z-score [7] | composite z-score [8] | composite z-score [9] | composite z-score [10] | composite z-score [11] | z-score [12] | composite z-score [13] | composite z-score [14] | composite z-score [15] | composite z-score [16] | composite z-score [17] | composite z-score [18] | composite z-score [19] | composite z-score [20] |
| --- | --- | --- | --- | --- | --- | --- | --- | --- | --- | --- | --- | --- | --- | --- | --- | --- | --- | --- | --- | --- |
| COCCOC(=O)N1C(=O)[C@@]2(c3cc(C#CCCO)ccc31)[C@H](C(=O)N1CCCCCCC1)[C@H]1C(=O)O[C@H](c3ccccc3)[C@H](c3ccccc3)N1[C@@H]2c1ccc(OCCO)cc1 | 1.4 | 2.52 | 1.49 | 0.713 (inactive) | 0.888 | 0.704 | 1.59 | 1.55 | 1.63 | 1.67 | 1.39 | -0.616 | 1.01 | 2.13 | 1.05 | 0.933 | 0.953 | 1.99 | 3.97 | 2.01 |
| COC(=O)[C@@]1(Cc2ccc(OC)cc2)[C@H]2c3cc(C(=O)N4CCCC4)n(Cc4ccc(C)c(F)c4F)c3C[C@H]2CN1C(=O)c1ccccc1 | 1.05 | 1.09 | 1.33 | -0.282 (inactive) | 0.791 | 1.29 | -0.139 | 1.18 | -0.602 | 0.702 | 1.48 | -2.34 | -0.401 | 2.14 | 1.3 | -0.0553 | -0.155 | 1.65 | 0.113 | 1.55 |
| COCCOC(=O)N1C(=O)[C@@]2(c3cc(C#CCC(C(=O)OC)C(=O)OC)ccc31)[C@H](C(=O)N1CCN(c3ncccn3)CC1)[C@H]1C(=O)O[C@H](c3ccccc3)[C@H](c3ccccc3)N1[C@@H]2c1ccccc1OCCO | 0.664 | -0.0805 | -0.408 | 0.476 (inactive) | 1.33 | 1.3 | 0.926 | 1.38 | 0.962 | 0.286 | 1.38 | -1.94 | 1.16 | 0.875 | -0.487 | -0.0403 | -0.17 | -0.141 | 0.351 | 1.29 |
| COCCOC(=O)N1C(=O)[C@@]2(c3cc(C#CCCO)ccc31)[C@H](C(N)=O)[C@H]1C(=O)O[C@H](c3ccccc3)[C@H](c3ccccc3)N1[C@@H]2c1ccc(O)cc1 | 1.22 | -0.163 | 0.489 | 0.477 (inactive) | 0.344 | -0.124 | -0.376 | -0.131 | 0.0665 | 0.275 | -0.48 | 0.11 | -0.142 | -0.0162 | 0.461 | -0.0197 | -0.0035 | 0.0107 | 0.169 | 0.244 |
| CC(C)NC(=O)[C@@]1(c2ccc([N+](=O)[O-])cc2)CC(=O)N(C2CCCCC2)[C@@H]1c1ccc(CO)cc1I | 1.04 | 0.719 | 0.902 | 0.61 (inactive) | -0.0505 | 0.406 | -0.527 | -0.573 | -0.566 | -0.524 | 0.621 | -2.16 | -0.159 | 0.249 | 0.272 | 0.0375 | -0.189 | 0.176 | 0.707 | -0.174 |
| CC(C)N1C(=O)C[C@@](C(=O)NCC(F)(F)F)(c2ccc([N+](=O)[O-])cc2)[C@H]1c1ccc(CO)cc1 | 1.42 | -0.186 | 0.52 | -0.259 (inactive) | -0.244 | 0.0211 | -0.399 | -0.241 | -0.272 | 0.5 | 0.627 | -0.672 | -0.383 | -0.273 | -0.411 | -0.178 | -0.372 | -0.368 | -0.0079 | 0.259 |
| CCCC[C@H]1OB(O)C[C@H]2C1=C(COC)Cn1c(=O)n(-c3ccccc3)c(=O)n12 | -0.0483 | -0.383 | -0.738 | 0.271 (inactive) | 0.516 | 0.302 | 0.54 | 0.517 | 0.465 | 0.95 | 0.039 | -0.673 | 0.358 | -0.215 | -0.421 | -0.0792 | -0.0977 | 0.445 | 0.0892 | 0.0547 |
| CCOC(=O)C[C@H]1[C@H](OC(=O)c2ccc(C(=O)c3ccccc3)cc2)[C@@H](NC(=O)c2ccc3ccccc3n2)c2cc(OCCCO)ccc2N1C(=O)c1ccccc1 | 0.772 | 0.177 | 0.628 | 0.305 (inactive) | 0.719 | 1.28 | -0.278 | 0.806 | 0.271 | -0.177 | 0.997 | -1.63 | -0.538 | 1.47 | 0.202 | 0.0079 | 0.308 | 0.217 | 0.164 | 1.05 |
| CN1C(=O)C2C=CC(C(O)c3ccc([N+](=O)[O-])cc3)N(N3CCCCC3)C2C1=O (stereo not given) | 1.41 | 0.193 | 0.956 | 0.943 (inactive) | 0.941 | 0.964 | 0.4 | 0.832 | -0.0607 | 1.23 | 1.33 | 0.702 | 0.169 | 1.42 | 0.0877 | 0.0913 | 0.108 | 1.59 | -0.0204 | 1.08 |
| COC(=O)[C@@]1(Cc2ccc(OC)cc2)[C@@H]2C(=CC(=O)[C@H]2CC(=O)C(=O)N2CCCC2)CN1C(=O)c1ccccc1 | 0.108 | 1.01 | 0.918 | -2.47 (inactive) | -0.148 | -0.573 | 0.351 | 0.0649 | -0.69 | 0.765 | -0.514 | -1.88 | -0.505 | 0.946 | 0.713 | 0.368 | 1.06 | 1.04 | 0.674 | 0.15 |
| CCOC(=O)C[C@H]1[C@H](OC(=O)c2ccc(C(=O)c3ccccc3)cc2)[C@@H](NC(=O)c2ccc3ccccc3c2)c2cc(OCCCO)ccc2N1C(=O)Cc1ccc(OC)cc1 | 1.14 | 0.282 | 0.503 | -0.175 (inactive) | 0.545 | 0.158 | -0.16 | 0.303 | -0.213 | 0.856 | 0.86 | -0.989 | -0.0254 | 1.14 | 0.187 | -0.0405 | -0.0553 | 0.177 | 0.669 | 0.729 |
